This note sets out measurements from PubChem BioAssay (NCI).

About 83,000 compounds went through this panel and 20% of them were active in at least one assay; those are over-represented in the sample as a whole.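 Values shown are percent growth following 48 h exposure of cells in 96-well plates to a single concentration of compound; below 10 was considered active.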 Values without a mark were called inactive. The source made the active and inactive calls.

Holding throughout (experiment): NCI-60 one-dose screen, 48 h (100 = growth as untreated, 0 = no growth, -100 = all killed)
In one test the test system is SK-MEL-2 melanoma. The note with it: 10 µM unless noted.
The subject of another test is SN12C renal. Conditions: 10 µM unless noted.
In the next test the test system is UO-31 renal. Conditions: 10 µM unless noted.
A further test relates to TK-10 renal. The note with it: 10 µM unless noted.
In another test the test system is ACHN renal. The note with it: 10 µM unless noted.
The subject of the next test is CAKI-1 renal. The note with it: 10 µM unless noted.
The subject of the next test is A498 renal. Conditions: 10 µM unless noted.
For the next test, the system named is CCRF-CEM leukemia. Conditions: 10 µM unless noted.
Another test has as its system MOLT-4 leukemia. Conditions: 10 µM unless noted.
Another test concerns SR leukemia. Conditions: 10 µM unless noted.
The next test has as its system RPMI-8226 leukemia. The note with it: 10 µM.
The subject of another test is OVCAR-8 ovarian. The note with it: 10 µM unless noted.
In the next test the test system is OVCAR-5 ovarian. Conditions: 10 µM unless noted.
The subject of another test is OVCAR-4 ovarian. The note with it: 10 µM unless noted.
In a further test the test system is SK-OV-3 ovarian. Conditions: 10 µM.
Another test deals with IGROV1 ovarian. Conditions: 10 µM unless noted.
The subject of a further test is OVCAR-3 ovarian. Conditions: 10 µM unless noted.
The next test has as its system HS 578T breast. The note with it: 10 µM unless noted.
Another test relates to NCI/ADR-RES ovarian. Conditions: 10 µM unless noted.

In the case of `CC1SC(c2ccc(Cl)cc2)N(CCc2cccs2)C1=O` (configuration not stated), the growth is -72.8% (active) in the test with SK-MEL-2 melanoma; -75.6% (active) with SN12C renal; 1.81% (active) in the test on UO-31 renal; -16.5% (active) with TK-10 renal; -6.58% (active) with ACHN renal; -33.6% (active) with CAKI-1 renal. The growth was -13.7% (active) with A498 renal; 10.1% with CCRF-CEM leukemia; -4.19% (active) in the test on MOLT-4 leukemia; -1.75% (active) in the test on SR leukemia; -10.3% (active) in the test with RPMI-8226 leukemia; 4.04% (active) in the test with OVCAR-8 ovarian. Besides, the growth in the test with OVCAR-5 ovarian is 8.29% (active); in the test on OVCAR-4 ovarian it was 8.71% (active); in the test with SK-OV-3 ovarian it was 5.5% (active); in the test on IGROV1 ovarian, 4.04% (active); with OVCAR-3 ovarian, -30.3% (active); in the test on HS 578T breast, -16% (active). The growth with NCI/ADR-RES ovarian is -11% (active).
For `CN([N-]C(=O)CC(=O)[N-]N(C)C(=S)c1ccccc1)C(=S)c1ccccc1.[Cu+2]`, the growth is -90.2% (active) with SK-MEL-2 melanoma; -97.9% (active) with SN12C renal; -97.5% (active) with UO-31 renal; -99.1% (active) in the test with TK-10 renal; -50.6% (active) with ACHN renal; -94.7% (active) in the test with CAKI-1 renal. In addition, the growth in the test on A498 renal was -93.9% (active); in the test on CCRF-CEM leukemia, -19.7% (active); in the test with MOLT-4 leukemia, -36.2% (active); in the test on RPMI-8226 leukemia, -13.7% (active); with OVCAR-8 ovarian, -39.1% (active); in the test on OVCAR-4 ovarian it was -98.4% (active). Besides, the growth is -99.1% (active) with SK-OV-3 ovarian; -93.2% (active) in the test on IGROV1 ovarian; -85.7% (active) with OVCAR-3 ovarian; -12.3% (active) in the test with HS 578T breast; -3.82% (active) with NCI/ADR-RES ovarian.
For `CSC1=CC(=O)c2ccccc2C1=O`, the growth in the test with SK-MEL-2 melanoma was 96.1%; with SN12C renal it was 97%; in the test on UO-31 renal it was 28%; in the test with TK-10 renal, 97.9%; in the test on ACHN renal it was 24%; in the test with CAKI-1 renal, 33.6%. Also, the growth with A498 renal was 91.5%; in the test with CCRF-CEM leukemia, -16.7% (active); with MOLT-4 leukemia, -21.7% (active); in the test on SR leukemia, -33.5% (active); in the test with RPMI-8226 leukemia, 44%; in the test on OVCAR-8 ovarian it was 46.8%. For the same compound, the growth is -34.7% (active) in the test on OVCAR-4 ovarian; -75.7% (active) in the test with IGROV1 ovarian; -96.2% (active) in the test with OVCAR-3 ovarian; 81.4% in the test on HS 578T breast; 74% in the test with NCI/ADR-RES ovarian.
As to `Cc1oc2c(c1C(=O)N1CC[C@@H](N)C1)C(=O)c1c(c(O)c3ccccc3c1O)C2=O`, the growth with SK-MEL-2 melanoma is 77.4%; in the test on SN12C renal, 22%; in the test on UO-31 renal, 4.23% (active); with TK-10 renal, 57%; in the test with ACHN renal, 14.8%; in the test with CAKI-1 renal it was 28.1%. Further, the growth in the test with A498 renal is 61.5%; in the test on CCRF-CEM leukemia, -3.65% (active); in the test on MOLT-4 leukemia it was 0.576% (active); in the test with SR leukemia, 1.4% (active); in the test with RPMI-8226 leukemia it was 12.4%; in the test with OVCAR-8 ovarian it was 12.9%. The growth with OVCAR-5 ovarian was 85.3%; in the test on SK-OV-3 ovarian it was 35.3%; with OVCAR-3 ovarian, 3.52% (active); with HS 578T breast, 34.3%.
As to `N#CC1=C(N)Oc2cc(N)ccc2C1c1ccc(F)cc1` (configuration not stated), the growth was 79.8% in the test with SK-MEL-2 melanoma; 90.4% in the test with SN12C renal; 79.5% with UO-31 renal; 84.8% in the test with TK-10 renal; 99.4% in the test on ACHN renal; 62.6% in the test with CAKI-1 renal. In addition, the growth in the test with A498 renal was 64.8%; with CCRF-CEM leukemia it was 66.6%; in the test on MOLT-4 leukemia, 70.8%; with SR leukemia it was 20.5%; in the test on RPMI-8226 leukemia, 81.6%; in the test with OVCAR-8 ovarian, 98.6%. The growth in the test on OVCAR-5 ovarian is 97.2%; in the test on OVCAR-4 ovarian it was 94.1%; in the test on SK-OV-3 ovarian, 85.2%; in the test on IGROV1 ovarian, 69.4%; with OVCAR-3 ovarian, 96.8%; in the test with HS 578T breast it was 81.4%. Further, the growth with NCI/ADR-RES ovarian is 44.9%.
Take `Cc1nn2c(-c3nc4ccc(Cl)cc4[nH]3)c(-c3ccc(F)cc3)nc2s1`: the growth with SK-MEL-2 melanoma is 105%; in the test with SN12C renal, 106%; with UO-31 renal, 86.9%; in the test with TK-10 renal, 97.1%; in the test with ACHN renal, 102%; with CAKI-1 renal, 94.8%. Moreover, the growth in the test on A498 renal is 76.8%; in the test on CCRF-CEM leukemia, 72%; with MOLT-4 leukemia it was 72.6%; with SR leukemia, 72%; in the test with RPMI-8226 leukemia, 77.6%; with OVCAR-8 ovarian it was 87.7%. In addition, the growth in the test on OVCAR-5 ovarian is 98.5%; with OVCAR-4 ovarian it was 115%; in the test on SK-OV-3 ovarian, 107%; with OVCAR-3 ovarian, 110%; in the test with NCI/ADR-RES ovarian it was 96.4%.
For `COc1nc2c(cc1S(=O)(=O)c1ccccc1)CCc1c-2cnn1-c1ccccc1Cl`, the growth was 92.2% with SK-MEL-2 melanoma; 59% in the test with SN12C renal; 40.2% in the test on UO-31 renal; 42.2% in the test on TK-10 renal; 62.5% with ACHN renal; 49.9% with CAKI-1 renal. The growth was -1.8% (active) with A498 renal; 60.8% in the test on CCRF-CEM leukemia; 42.9% with MOLT-4 leukemia; 37.9% in the test with SR leukemia; 56.8% in the test on RPMI-8226 leukemia; 59.8% with OVCAR-8 ovarian. Also, the growth in the test on OVCAR-4 ovarian was 67.8%; in the test on SK-OV-3 ovarian, 85.7%; with IGROV1 ovarian, 77.1%; in the test with OVCAR-3 ovarian, 70.8%; in the test on HS 578T breast it was 68.4%; with NCI/ADR-RES ovarian, 70.2%.
With `CCN(c1ccc(C(=O)N2CCN(c3ccccc3)CC2)cc1)S(C)(=O)=O`, the growth with SK-MEL-2 melanoma is 100%; in the test on SN12C renal it was 103%; in the test with UO-31 renal it was 90.2%; with TK-10 renal, 88.7%; in the test with ACHN renal it was 109%; with CAKI-1 renal, 96.3%. Further, the growth with A498 renal was 87.9%; with CCRF-CEM leukemia, 100%; in the test on MOLT-4 leukemia, 95.8%; with SR leukemia, 90.2%; in the test on RPMI-8226 leukemia it was 102%; in the test with OVCAR-8 ovarian, 103%. Also, the growth with OVCAR-5 ovarian is 109%; in the test on OVCAR-4 ovarian it was 107%; in the test on SK-OV-3 ovarian, 106%; with IGROV1 ovarian, 107%; in the test with OVCAR-3 ovarian, 106%; with HS 578T breast, 105%. For the same compound, the growth in the test with NCI/ADR-RES ovarian was 108%.
